# Rows were chosen to be rich in hits. Some 3.4% of all compounds tested hit in one or more screens of this group.
# PP1 inh: blocks human PP1-alpha phosphatase, a PP5 counter-screen; purified PP1alpha, OMFP fluorescence; inhibition, % at 6.7 µM; 320,000 compounds, 0.9% hits;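 active = inhibition above the mean inhibition of all tested compounds plus 3 SD, computed separately for each screening campaign, cut at about 15% in these data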
# PAFAH1B3 FP inh: inhibitors of human PAFAH1B3; Q15102; recombinant PAFAH1B3, FP-rhodamine probe, fluorescence polarization; inhibition, % at 3.39 µM; 340,000 compounds, 0.28% hits; AID 492972;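 active = inhibition above the screen-wide average of all tested compounds plus 3 SD, cut at about 25% in these data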;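 also: 0% = enzyme with DMSO only and 100% = wells lacking PAFAH1B3 protein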
# PAFAH1B2 inh: inhibitors of human PAFAH1B2 | P68402 | recombinant PAFAH1B2, FP-rhodamine activity probe, fluorescence polarization | inhibition, % at 3.39 µM | 340,000 compounds, 1.2% hits;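 active = inhibition above the mean of all tested compounds plus 3 SD, cut at about 24% in these data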;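 also: 0% = enzyme with DMSO and 100% = wells lacking PAFAH1B2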
# pPAFAH FP inh: inhibitors of human plasma PAF acetylhydrolase (pPAFAH). Q13093. recombinant pPAFAH, FP-rhodamine probe fluorescence polarization. inhibition, % at 3.39 µM. 330,000 compounds, 1.5% hits. AID 463082;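 active = inhibition above the mean inhibition across the screen plus 3 SD, cut at about 25% in these data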;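 also: inhibitors block binding of the rhodamine activity-based probe so polarization drops; 0% = enzyme with DMSO and 100% = wells lacking pPAFAH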
# Target sequence (Q13093 whole entry, looked up): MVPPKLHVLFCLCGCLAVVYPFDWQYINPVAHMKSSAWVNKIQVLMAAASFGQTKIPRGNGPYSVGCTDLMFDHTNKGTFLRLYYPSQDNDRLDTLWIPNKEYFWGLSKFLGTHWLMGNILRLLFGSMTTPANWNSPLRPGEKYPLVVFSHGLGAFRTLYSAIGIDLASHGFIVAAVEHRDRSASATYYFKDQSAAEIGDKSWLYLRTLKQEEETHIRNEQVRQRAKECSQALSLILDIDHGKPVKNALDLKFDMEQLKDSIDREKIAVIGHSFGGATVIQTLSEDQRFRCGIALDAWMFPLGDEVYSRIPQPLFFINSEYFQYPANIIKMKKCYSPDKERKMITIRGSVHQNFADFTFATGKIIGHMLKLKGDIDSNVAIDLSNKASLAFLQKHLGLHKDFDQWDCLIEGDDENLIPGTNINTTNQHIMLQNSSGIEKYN
# PAFAH2 FP inh: inhibitors of human PAFAH2. Q99487. recombinant PAFAH2, FP-rhodamine activity probe, fluorescence polarization. inhibition, % at 3.39 µM. 340,000 compounds, 0.99% hits. AID 492956;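 active = inhibition above the mean over all tested compounds plus 3 SD, cut at about 30% in these data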;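 also: inhibitors block probe labeling of enzyme so polarization drops; 0% = enzyme with DMSO and 100% = wells lacking PAFAH2 protein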
# PP5 primary: inhibitors of human protein phosphatase 5 (PP5). 320,000 compounds, 0.18% hits. inhibition, % at 6.7 µM. AID 1987. purified PP5c, OMFP substrate fluorescence. P53041;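 active = inhibition above the campaign's mean inhibition across all tested compounds plus 3 SD, cut at about 9.5% in these data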;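 also: 0% = DMSO only and 100% = 100 µM cantharidin control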
# The depositor's hits bear a star; · = no result shown.
SMILES,PP1 inh,PAFAH1B3 FP inh,PAFAH1B2 inh,pPAFAH FP inh,PAFAH2 FP inh,PP5 primary
O=C(Cn1cnc2c(nnn2Cc2ccc(F)cc2)c1=O)NCc1ccccc1,0,2,9,3,1,-4
O=C1CCC(C(=O)OCC(=O)Nc2cc(Cl)ccc2F)=NN1,·,4,3,6,-1,·
CC1CCN(S(=O)(=O)c2ccc3c4c2CC(=O)N4CC(C)S3)CC1 (stereo not drawn),-1,-5,16,27*,62*,-4
Oc1c(Cl)cc(Cl)cc1C=Nc1cc(C(F)(F)F)ccc1N1CCc2ccccc2C1,1,5,4,28*,6,3
COC(=O)C1=C(C)N(Cc2ccc(OC)c(OC)c2)C(=O)C1,0,7,1,4,8,2
CC(O)(CS(=O)(=O)Cc1ccccc1Cl)C(=O)Nc1cccc(C(F)(F)F)c1 (stereo not drawn),7,5,2,2,-8,-1
O=S(=O)(NCCN1CCCC1)c1ccc(Cl)cc1,-1,1,-2,2,5,-1
CCOC(=O)C1Nc2ccccc2C2C(O)C(O)CC12 (stereo not drawn),-1,38*,14,18,13,0
Cc1ccc(/C=C2\C(=N)N3N=C(CC(=O)N4CCOCC4)SC3=NC2=O)o1,-3,12,0,11,11,-2
Cc1ccc(S(=O)(=O)NCCC(=O)Nc2nnc(C)s2)cc1,-2,8,3,4,4,1
Nc1c(/C=C2/C=CC(=O)C(O)=C2)c(=O)nc2sc(CC(=O)N3CCOCC3)nn12,·,15,26*,·,19,·
O=S(=O)(NCc1ccc(Cl)cc1)c1ccc(Cl)nc1,-3,5,34*,5,-5,2
Cc1ccc(Cl)cc1N1CCN(C(=O)CSc2ccsc2[N+](=O)[O-])CC1,17*,1,-3,12,8,5
Cc1cc(C)c2c(n1)SCC(=O)N2CC(=O)Nc1ccc(C)c(C)c1,-4,5,3,-4,-10,1
Cc1ccc(S(=O)(=O)N(C)C)cc1NC(=O)COC(=O)c1sc2cc(Cl)ccc2c1Cl,-5,-12,-5,32*,-19,0
COC(=O)Cn1c(=NC(=O)c2sc3ccccc3c2Cl)sc2cc(S(N)(=O)=O)ccc21,26*,-22,-11,-7,-12,-1
CCN(CC)c1ccc(/C=N/NC(=S)NCc2ccco2)cc1,12,2,1,29*,-2,1
Cc1ccc(NC(=O)COC(=O)CCc2c[nH]c(=O)[nH]2)cc1,-3,4,3,-5,11,4
COc1ccc(-n2cnnc2SCC(=O)Nc2nc(C)c(Cl)cc2Cl)cc1,-2,-1,1,-4,1,2
O=C(NS(=O)(=O)Nc1ccc(Cl)cc1)c1c[nH]c2ccccc12,-6,10,3,0,-1,4
Cc1ccc(S(=O)(=O)Oc2cccc(/C=N/n3cnnc3)c2)cc1,1,11,24*,4,-9,1
CC(=O)c1cccc(Nc2nc(-c3cccc([N+](=O)[O-])c3)cs2)c1,16*,-3,5,6,1,1
Cc1ccnc(NCc2ccc(Br)cc2)c1,-1,9,27*,8,3,0
COc1ccc(Cn2nnnc2C(c2cc3cccc(C)c3[nH]c2=O)N2CCN(C)CC2)cc1 (stereo not drawn),4,-1,29*,6,-4,-3
CCOc1ccc(N2C(=O)CS/C2=C(\C(Cl)=C(Cl)Cl)[N+](=O)[O-])cc1,5,11,2,28*,0,1
SMILES,PP1 inh,PAFAH1B3 FP inh,PAFAH1B2 inh,pPAFAH FP inh,PAFAH2 FP inh,PP5 primary
COC(=O)c1c(C)[nH]c(C(=O)OC(C)C(=O)N(C)C2CCCCC2)c1C (stereo not drawn),-2,6,3,26*,2,0
Cc1ccc(NC(=O)C2CCN(S(=O)(=O)c3c(C)noc3/C=C/c3ccco3)CC2)nc1,0,-3,2,6,-10,1
COc1ccc(S(=O)(=O)NCc2cccnc2)cc1OC,7,12,4,1,-4,0
COc1cc2c(=O)n(Cc3ccccc3)c(=O)n(CC(=O)NCc3ccco3)c2cc1OC,·,4,-3,·,-13,·
CC(=O)Nc1cc(OC(C)=O)c2nonc2c1OC(C)=O,60*,68*,34*,18,8,8
CCCCC[C@@H]1C=C(C(=O)O)[C@H](c2ccc(Cl)c(Cl)c2)N1S(=O)(=O)c1ccc(C)cc1,·,-3,29*,1,8,·

# Screening data from PubChem.
